According to the supplement of paper PMC8728848:
The sample as a whole holds a higher share of the strongest signals than the screen did.

Key:
Assay in all cases: glycan array binding signal (z-score within array); higher = stronger binding
Conditions in all cases: glycan notation: IUPAC condensed, linker removed
[1] = target: Fuc(a1-2)Gal(b1-3)GalNAc(a1-3)[Fuc(a1-2)]Gal(b1-4)GlcNAc
Outline: (§1)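 The binding signal is a Z-score computed within each array and averaged over linkers. Arrays of the same protein sequence at different concentrations or buffers were also averaged together. Data originate from 3228 arrays in the Consortium for Functional Glycomics database, kept only where the protein sequence was available.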

Fuc(a1-2)Gal(b1-4)GlcNAc = target: Fuc(a1-2)Gal(b1-4)GlcNAc
Outline: as §1

[2] = target: Fuc(a1-2)Gal(b1-4)GlcNAc(b1-3)Gal(b1-4)GlcNAc(b1-2)Man(a1-3)[Fuc(a1-2)Gal(b1-4)GlcNAc(b1-3)Gal(b1-4)GlcNAc(b1-2)Man(a1-6)]Man(b1-4)GlcNAc(b1-4)GlcNAc
Outline: as §1

[3] = target: Fuc(a1-2)Gal(b1-4)GlcNAc(b1-6)GalNAc
Outline: as §1

[4] = target: Fuc(a1-2)Gal(b1-4)[Fuc(a1-3)]GlcNAc(b1-3)[Neu5Ac(a2-6)Gal(b1-4)GlcNAc(b1-6)]Gal(b1-4)Glc
Outline: as §1

[5] = target: Fuc(a1-2)[Gal(a1-3)]Gal(b1-4)GlcNAc(b1-3)[Fuc(a1-2)[Gal(a1-3)]Gal(b1-4)GlcNAc(b1-6)]GalNAc
Outline: as §1

[6] = target: Fuc(a1-2)[GalNAc(a1-3)]Gal(b1-3)GlcNAc(b1-2)Man(a1-3)[Fuc(a1-2)[GalNAc(a1-3)]Gal(b1-3)GlcNAc(b1-2)Man(a1-6)]Man(b1-4)GlcNAc(b1-4)[Fuc(a1-6)]GlcNAc
Outline: as §1

[7] = target: Fuc(a1-2)[GalNAc(a1-3)]Gal(b1-4)[Fuc(a1-3)]GlcNAc(b1-3)GalNAc
Outline: as §1

[8] = target: Fuc(a1-3)[Gal(b1-4)]GlcNAc(b1-6)GalNAc
Outline: as §1

Gal(a1-3)Gal = target: Gal(a1-3)Gal
Outline: as §1

[9] = target: Gal(a1-3)Gal(b1-3)GlcNAc(b1-6)GalNAc
Outline: as §1

Gal(a1-3)Gal(b1-4)Glc = target: Gal(a1-3)Gal(b1-4)Glc
Outline: as §1

Gal(b1-3)Gal(b1-4)GlcNAc = target: Gal(b1-3)Gal(b1-4)GlcNAc
Outline: as §1

Gal(b1-3)GalNAc = target: Gal(b1-3)GalNAc
Outline: as §1

[10] = target: Gal(b1-3)GlcNAc(b1-3)Gal(b1-4)GlcNAc(b1-6)[Gal(b1-3)GlcNAc(b1-3)]Gal(b1-4)Glc
Outline: as §1

[11] = target: Gal(b1-3)GlcNAc(b1-3)Gal(b1-4)[Fuc(a1-3)]GlcNAc
Outline: as §1

[12] = target: Gal(b1-3)[Fuc(a1-4)]GlcNAc(b1-2)Man
Outline: as §1

[13] = target: Gal(b1-3)[Fuc(a1-4)]GlcNAc(b1-3)Gal(b1-4)[Fuc(a1-3)]GlcNAc
Outline: as §1

[14] = target: Gal(b1-4)GlcNAc(b1-3)Gal(b1-4)GlcNAc(b1-2)[Gal(b1-4)GlcNAc(b1-3)Gal(b1-4)GlcNAc(b1-6)]Man(a1-6)[Gal(b1-4)GlcNAc(b1-3)Gal(b1-4)GlcNAc(b1-2)Man(a1-3)]Man(b1-4)GlcNAc(b1-4)GlcNAc
Outline: as §1

[15] = target: Gal(b1-4)GlcNAc(b1-3)Gal(b1-4)GlcNAc(b1-3)Gal(b1-4)GlcNAc
Outline: as §1

[16] = target: Gal(b1-4)GlcNAc(b1-3)GalNAc
Outline: as §1

Gal3S(b1-4)Glc = target: Gal3S(b1-4)Glc
Outline: as §1

[17] = target: Gal3S(b1-4)[Fuc(a1-3)]Glc6S
Outline: as §1

GalNAc3S(b1-4)GlcNAc = target: GalNAc3S(b1-4)GlcNAc
Outline: as §1

[18] = target: GlcNAc(b1-2)[GlcNAc(b1-6)]Man(a1-6)[GlcNAc(b1-2)Man(a1-3)]Man(b1-4)GlcNAc(b1-4)[Fuc(a1-6)]GlcNAc
Outline: as §1

[19] = target: GlcNAc(b1-3)Gal(b1-4)GlcNAc
Outline: as §1

[20] = target: GlcNAc(b1-3)Gal(b1-4)GlcNAc(b1-2)Man(a1-3)[GlcNAc(b1-3)Gal(b1-4)GlcNAc(b1-2)Man(a1-6)]Man(b1-4)GlcNAc(b1-4)GlcNAc
Outline: as §1

[21] = target: GlcNAc(b1-3)Gal(b1-4)GlcNAc(b1-3)Gal(b1-4)GlcNAc
Outline: as §1

[22] = target: GlcNAc(b1-3)Gal(b1-4)GlcNAc(b1-6)[Gal(b1-3)]GalNAc
Outline: as §1

[23] = target: GlcNAc(b1-3)[GlcNAc(b1-6)]GalNAc
Outline: as §1

[24] = target: GlcNAc(b1-4)GlcNAc(b1-4)GlcNAc(b1-4)GlcNAc(b1-4)GlcNAc(b1-4)GlcNAc
Outline: as §1

[25] = target: GlcNAc6S(b1-3)Gal(b1-4)GlcNAc
Outline: as §1

[26] = target: Man(a1-2)Man(a1-3)[Man(a1-2)Man(a1-6)]Man(a1-6)[Man(a1-2)Man(a1-2)Man(a1-3)]Man
Outline: as §1

[27] = target: Man(a1-3)[Man(a1-6)]Man(b1-4)GlcNAc(b1-4)[Fuc(a1-6)]GlcNAc
Outline: as §1

Neu5Ac(a2-3)Gal = target: Neu5Ac(a2-3)Gal
Outline: as §1

[28] = target: Neu5Ac(a2-3)Gal(b1-3)GalNAc
Outline: as §1

[29] = target: Neu5Ac(a2-3)Gal(b1-4)GlcNAc(b1-2)Man(a1-3)[Neu5Ac(a2-3)Gal(b1-4)GlcNAc(b1-2)Man(a1-6)]Man(b1-4)GlcNAc(b1-4)[Fuc(a1-6)]GlcNAc
Outline: as §1

[30] = target: Neu5Ac(a2-3)Gal(b1-4)GlcNAc(b1-3)Gal(b1-4)GlcNAc(b1-3)[Neu5Ac(a2-3)Gal(b1-4)GlcNAc(b1-3)Gal(b1-4)GlcNAc(b1-6)]GalNAc
Outline: as §1

[31] = target: Neu5Ac(a2-3)Gal6S(b1-4)[Fuc(a1-3)]GlcNAc
Outline: as §1

[32] = target: Neu5Ac(a2-3)[GalNAc(b1-4)]Gal(b1-4)GlcNAc
Outline: as §1

[33] = target: Neu5Ac(a2-6)Gal(b1-4)GlcNAc
Outline: as §1

[34] = target: Neu5Ac(a2-6)Gal(b1-4)GlcNAc(b1-6)[Gal(b1-3)GlcNAc(b1-3)]Gal(b1-4)Glc
Outline: as §1

[35] = target: Neu5Ac(a2-8)Neu5Ac(a2-8)Neu5Ac(a2-8)Neu5Ac(a2-3)[GalNAc(b1-4)]Gal(b1-4)Glc
Outline: as §1

[36] = target: Neu5Ac9Ac(a2-3)Gal(b1-4)GlcNAc
Outline: as §1

[37] = target: Neu5Gc(a2-3)Gal(b1-3)GlcNAc
Outline: as §1

B1: R2-fiber (Pseudomonas aeruginosa), Q9S576 (protein)
chain: HHHHHHKVAKDLVVSLAYQVRTEDGVLVDESPVSAPLDYLHGHGSLISGLETALEGHEVGDKFDVAVGANDAYGQYDENLVQRVPKDVFMGVDELQVGMRFLAETDQGPVPVEITAVEDDHVVVDGNHMLAGQNLKFNVEVVAIREATEEELAHGHVHGAHDHHHDHDHDGCCGGHGHDHGHEHGGEGCCGGKGNGGCGCHENLYFQGVTAGMALAATDIPGLDASKLVSGVLAEQRLPVFARGLATAVSNSSDPNTATVPLMLTNHANGPVAGRYFYIQSMFYPDQNGNASQIATSYNATSEMYVRVSYAANPSIREWLPWQRCDIGGSFTKEADGELPGGVNLDSMVTSGWWSQSFTAQAASGANYPIVRAGLLHVYAASSNFIYQTYQAYDGESFYFRCRHSNTWFPWRRMWHGGDFNPSDYLLKSGFYWNALPGKPATFPPSAHNHDVGQLTSGILPLARGGVGSNTAAGARSTIGAGVPATASLGASGWWRDNDTGLIRQWGQVTCPADADASITFPIPFPTLCLGGYANQTSAFHPGTDASTGFRGATTTTAVIRNGYFAQAVLSWEAFGR
glycan array binding signal (z-score) [1]: 2.11 | glycan array binding signal (z-score) (Fuc(a1-2)Gal(b1-4)GlcNAc): 0.297 | glycan array binding signal (z-score) [2]: -1.36 | glycan array binding signal (z-score) [3]: -0.579 | glycan array binding signal (z-score) [4]: -0.021 | glycan array binding signal (z-score) [5]: 2.68 | glycan array binding signal (z-score) [6]: -0.288 | glycan array binding signal (z-score) [7]: 3.46 | glycan array binding signal (z-score) [8]: 2.09 | glycan array binding signal (z-score) (Gal(a1-3)Gal): 0.366 | glycan array binding signal (z-score) [9]: 0.045 | glycan array binding signal (z-score) (Gal(a1-3)Gal(b1-4)Glc): -0.505 | glycan array binding signal (z-score) (Gal(b1-3)Gal(b1-4)GlcNAc): -0.114 | glycan array binding signal (z-score) (Gal(b1-3)GalNAc): -0.235 | glycan array binding signal (z-score) [10]: 0.141 | glycan array binding signal (z-score) [11]: 0.162 | glycan array binding signal (z-score) [12]: -0.063 | glycan array binding signal (z-score) [13]: 2.1 | glycan array binding signal (z-score) [14]: 2.06 | glycan array binding signal (z-score) [15]: 0.018 | glycan array binding signal (z-score) [16]: -1.43 | glycan array binding signal (z-score) (Gal3S(b1-4)Glc): -0.16 | glycan array binding signal (z-score) [17]: 0.853 | glycan array binding signal (z-score) (GalNAc3S(b1-4)GlcNAc): -0.587 | glycan array binding signal (z-score) [18]: 14.6 | glycan array binding signal (z-score) [19]: -0.499 | glycan array binding signal (z-score) [20]: 0.012 | glycan array binding signal (z-score) [21]: 0.586 | glycan array binding signal (z-score) [22]: 0.122 | glycan array binding signal (z-score) [23]: 0.283 | glycan array binding signal (z-score) [24]: -0.525 | glycan array binding signal (z-score) [25]: -0.144 | glycan array binding signal (z-score) [26]: -0.717 | glycan array binding signal (z-score) [27]: -0.775 | glycan array binding signal (z-score) (Neu5Ac(a2-3)Gal): 2.35 | glycan array binding signal (z-score) [28]: -0.092 | glycan array binding signal (z-score) [29]: 5.23 | glycan array binding signal (z-score) [30]: -0.406 | glycan array binding signal (z-score) [31]: 5.49 | glycan array binding signal (z-score) [32]: -0.151 | glycan array binding signal (z-score) [33]: 3 | glycan array binding signal (z-score) [34]: 0.031 | glycan array binding signal (z-score) [35]: 0.115 | glycan array binding signal (z-score) [36]: -1.16 | glycan array binding signal (z-score) [37]: -0.167
